Bioassay records as filed in PubChem.
POLB inh = DNA polymerase beta (human) inhibition; P06746; Pol beta primer extension/strand displacement, fluorescence kinetic; Potency, µM (doses to about 114 µM), actives largely listed as inhibitors; 340,000 compounds, 1.3% hits; AID 485314
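Reaction started by 50 nM substrate onto compound-treated Pol beta (10 nM, 15 min preincubation, room temperature); plates read at 0 min and 10 min. Normalized concentration-effect data fitted by four-parameter Hill equation.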
Pol kappa inh = inhibitors of human DNA polymerase kappa; Q9UBT6; Potency, µM (series often up to 107 µM), actives largely listed as inhibitors; 400,000 compounds, 0.53% hits; AID 588579; purified Pol kappa, fluorescent DNA synthesis assay, 10 min
Target sequence (Q9UBT6 whole entry, looked up): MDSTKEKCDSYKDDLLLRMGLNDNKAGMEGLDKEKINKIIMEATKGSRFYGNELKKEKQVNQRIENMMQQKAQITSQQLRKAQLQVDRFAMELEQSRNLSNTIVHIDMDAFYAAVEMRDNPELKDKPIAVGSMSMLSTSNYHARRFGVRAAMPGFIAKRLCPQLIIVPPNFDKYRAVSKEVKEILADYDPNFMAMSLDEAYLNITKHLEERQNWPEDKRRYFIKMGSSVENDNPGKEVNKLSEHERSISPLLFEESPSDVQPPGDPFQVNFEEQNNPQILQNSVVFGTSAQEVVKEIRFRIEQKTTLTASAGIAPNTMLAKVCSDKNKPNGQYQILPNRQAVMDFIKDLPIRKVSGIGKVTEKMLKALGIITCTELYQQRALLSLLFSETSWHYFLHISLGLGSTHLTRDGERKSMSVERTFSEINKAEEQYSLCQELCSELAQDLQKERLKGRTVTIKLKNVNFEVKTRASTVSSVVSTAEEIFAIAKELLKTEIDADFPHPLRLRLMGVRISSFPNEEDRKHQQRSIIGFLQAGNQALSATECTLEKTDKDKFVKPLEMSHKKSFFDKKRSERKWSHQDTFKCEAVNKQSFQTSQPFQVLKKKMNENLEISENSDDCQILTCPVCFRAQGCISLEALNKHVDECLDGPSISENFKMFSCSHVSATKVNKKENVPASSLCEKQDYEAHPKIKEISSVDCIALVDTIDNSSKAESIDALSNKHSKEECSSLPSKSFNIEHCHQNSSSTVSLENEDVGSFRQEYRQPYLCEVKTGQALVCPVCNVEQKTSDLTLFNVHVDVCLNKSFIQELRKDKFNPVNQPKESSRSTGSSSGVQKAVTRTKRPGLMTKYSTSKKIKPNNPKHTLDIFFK
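Here, compound and 10 nM enzyme are combined for 15 min at room temperature; adding 50 nM substrate (final) starts DNA synthesis, tracked by fluorescence at 0 and 10 min against buffer-only wells.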
WRN inhibitor = WRN helicase (human) inhibition; Q14191; Potency, µM (series often up to 114 µM), hits mostly inhibitors; AID 651768; WRN helicase unwinding, fluorescent forked duplex, kinetic; 360,000 compounds, 0.46% hits; further: nearly all actives have a fitted effect of over 55% in size
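Kinetic fluorescence helicase assay: unwinding of a quenched forked DNA duplex (100 nM final) with 2 mM ATP final raises red fluorescence (525/598 nm). Compounds sat 15 min at room temperature with 20 nM WRN beforehand.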
FEN1 inhibitor = inhibitors of human flap endonuclease 1; Recombinant FEN1 flap cleavage, fluorescence, 15 min; Potency, µM (top dose mostly 114 µM), hits mostly inhibitors; 390,000 compounds, 0.35% hits; further: nearly all actives have a fitted effect of over 65% in size
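Concentration–response screening of FEN1 (10 nM): 15 min compound preincubation at room temperature, reaction started with 50 nM substrate and read at 0 and 15 min. Corrected, normalized data were fitted by a four-parameter Hill equation.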
POLI inh = inhibitors of human DNA polymerase iota. Pol iota fluorescent replication assay, 10 min. 390,000 compounds, 1% hits. Potency, µM (titrated, usually from 115 µM), actives largely listed as inhibitors. Q9UNA4
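Pol iota at 10 nM preincubated 15 min with compounds at room temperature; reaction started with fluorescent substrate, 50 nM final. Fluorescence read kinetically at 0 and 10 min; buffer-only wells as negative control.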
Pol eta inh = DNA polymerase eta (human) inhibition; recombinant Pol eta, fluorescent DNA replication assay; 390,000 compounds, 1.2% hits; AID 588591; Potency, µM (highest dose often 114 µM), hits mostly inhibitors
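Pol eta (10 nM) was preincubated with compounds for 15 min at room temperature, after which fluorescent replication substrate (50 nM final) was added to start the reaction. Fluorescence was read kinetically at 0 and 10 min.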
A number is an active result; [ ] = another dose, or the depositor's remark. This is a sample that favours compounds with a hit; in the whole collection about 2.4% have one here. The call rests on the fitted dose curve; in most records, active means well fitted curve in the direction sought with a large enough effect; inconclusive means small, poorly fitted or top-dose-only effect, or another doubt; inactive means no such curve, though single readings can be large; an effect the other way counts as inactive or inconclusive.

For COc1ccc(C(=O)CSc2ccc(-c3ccccc3)nn2)cc1 the results were POLB inh inactive, Pol kappa inh inactive, WRN inhibitor inactive, FEN1 inhibitor inactive, POLI inh inactive and Pol eta inh inactive.
Screening CCN(CC)S(=O)(=O)c1cc(NC(=O)CSc2nnc(N)s2)ccc1C returned Pol kappa inh inactive, WRN inhibitor inactive, FEN1 inhibitor inactive, POLI inh inactive and Pol eta inh inactive.
For O=C1C[C@H](c2ccc3ccccc3c2)N1S(=O)(=O)c1ccccc1[N+](=O)[O-] the results were Pol kappa inh inactive, FEN1 inhibitor inactive and POLI inh inactive.
For CCC1CN(C(=O)N2CCC(C(=O)NCCCc3ccccc3)CC2)c2ccccc2O1 (configuration not stated) the results were POLB inh inactive, Pol kappa inh inactive, FEN1 inhibitor inactive, POLI inh inactive and Pol eta inh inactive.
For CC(=O)c1c(C)[nH]c(C(=O)OCC(=O)Nc2ncc(Cl)c(C)c2Cl)c1C the results were POLB inh inconclusive, Pol kappa inh inactive, WRN inhibitor inactive, FEN1 inhibitor inactive, POLI inh inconclusive and Pol eta inh 89µM.
C#CCOCCOCCOCCNc1nc(N2CCN(C(=O)CCCCCCCCCCNC(=O)[C@H]([C@@H](C)CC)n3cc(CCCCCN)nn3)CC2)nc(N2CCN(C(=O)CCCCCCCCCCNC(=O)[C@H](CO)n3cc(CCCCCN)nn3)CC2)n1 was read as Pol kappa inh inactive, WRN inhibitor 56µM, FEN1 inhibitor inconclusive, POLI inh inconclusive and Pol eta inh inactive.
Screening COc1cccc(NC(=O)Cn2nc(C)c3c(C)n(-c4ccccc4)nc3c2=O)c1 returned POLB inh inactive, Pol kappa inh inactive, FEN1 inhibitor inactive, POLI inh 89.1µM and Pol eta inh inactive.
Screening O=C(O)C(O)c1ccco1 (configuration not stated) returned POLB inh 2.2µM, Pol kappa inh 20µM, WRN inhibitor 50µM, FEN1 inhibitor inconclusive, POLI inh inconclusive and Pol eta inh 3.5µM.
For COc1cccc(CNC(=O)COC(=O)c2c(C)nn(-c3ccccc3)c2Cl)c1 the results were Pol kappa inh inactive, WRN inhibitor inactive, FEN1 inhibitor inactive, POLI inh inconclusive and Pol eta inh 13µM.
O=c1cc(-c2ccc(O)c(O)c2)oc2cc(O)c([C@@H]3O[C@H](CO)[C@@H](O)[C@H](O)[C@H]3O)c(O)c12 was read as Pol kappa inh 20µM, WRN inhibitor inactive, FEN1 inhibitor inconclusive, POLI inh 28.2µM and Pol eta inh inconclusive.
Screening CCCN1CCCc2cc(CN)ccc21 returned POLB inh inactive, Pol kappa inh inactive, WRN inhibitor inactive, FEN1 inhibitor inactive, POLI inh 3.16µM and Pol eta inh 89.1µM.
COc1cc(/C=N/N2C(=O)CSC2=S)ccc1O was read as POLB inh inactive, Pol kappa inh 79µM, WRN inhibitor inconclusive, FEN1 inhibitor inconclusive, POLI inh 13µM and Pol eta inh inactive.
`CC[N+]1(CC(=O)c2ccc(OC)cc2)CCCCC1` gave Pol kappa inh inactive, FEN1 inhibitor inactive and POLI inh inactive.
`COc1ccc(-c2nnc(Nc3nc4c(OC)cccc4s3)o2)c(OC)c1` gave POLB inh inactive, Pol kappa inh inactive, WRN inhibitor inactive, FEN1 inhibitor inconclusive, POLI inh inconclusive and Pol eta inh inconclusive.
Screening O=C(N/N=C\c1ccco1)c1cncc(Br)c1 returned POLB inh inactive.
COc1cccc(OC)c1-c1nn2c(-c3cc(-c4ccccc4)n[nH]3)nnc2s1 was read as POLB inh inconclusive, Pol kappa inh 28.2µM, WRN inhibitor 39.8µM, FEN1 inhibitor 28.2µM, POLI inh 28.2µM and Pol eta inh 6.31µM.
Screening Cc1nc2c(oc3ccccc32)c(=O)o1 returned POLB inh inactive, Pol kappa inh inactive, WRN inhibitor inactive, FEN1 inhibitor inactive, POLI inh inactive and Pol eta inh inactive.
For COc1ccc2[nH]c(=O)c(CN(C3CCCCC3)C(c3nnnn3Cc3ccco3)C(C)C)cc2c1 (configuration not stated) the results were POLB inh 35µM, Pol kappa inh inconclusive, WRN inhibitor inconclusive, FEN1 inhibitor inactive, POLI inh 16µM and Pol eta inh 18µM.
Screening COCCNc1oc(/C=C/c2ccc(F)cc2)nc1C#N returned POLB inh inactive, Pol kappa inh inactive, FEN1 inhibitor inactive and POLI inh inactive.
O=C1c2ccccc2C(=O)N1CCCC[C@]12Cc3ccccc3C(O1)c1c(c3ccccc3oc1=O)O2 was read as POLB inh inactive[22.9 µM].
For O=C(O)c1cc(N(Cc2ccccc2O)Cc2ccccc2O)ccc1O the results were Pol kappa inh 45µM, FEN1 inhibitor inconclusive and POLI inh 14µM.
Cc1c(Cl)cccc1-c1ccc(CNCCSc2nnnn2-c2ccccc2)o1 was read as POLB inh inactive, Pol kappa inh inactive, FEN1 inhibitor inactive, POLI inh inconclusive and Pol eta inh inactive.
For CCCn1c(SCC(=O)Nc2nnc(-c3ccccc3)s2)nnc1-c1ccccn1 the results were POLB inh 22µM, Pol kappa inh inactive, WRN inhibitor inactive, FEN1 inhibitor inactive, POLI inh inconclusive and Pol eta inh inconclusive.
For O=C(COC(=O)Cc1ccc(F)cc1)NCc1ccco1 the results were POLB inh 22µM, Pol kappa inh inconclusive, WRN inhibitor inactive[11.6 µM], FEN1 inhibitor inactive, POLI inh inconclusive and Pol eta inh inconclusive.
Screening O=C(N/N=C/c1ccc(OC(F)F)cc1)c1ccc(Br)cc1 returned POLB inh 79µM, Pol kappa inh inactive, WRN inhibitor inactive, FEN1 inhibitor inactive, POLI inh inactive and Pol eta inh inactive.
For O=C(Nc1ccccc1C(F)(F)F)NC1(C(=O)N2CCOCC2)CCCCC1 the results were Pol kappa inh 50µM, WRN inhibitor inconclusive, FEN1 inhibitor inactive, POLI inh 14µM and Pol eta inh inconclusive.
CCOC(=O)c1c(NC(=O)CSc2nnc(-c3ccccc3C)n2C)sc(C(C)=O)c1C was read as POLB inh inactive, Pol kappa inh inconclusive, WRN inhibitor inconclusive, FEN1 inhibitor inconclusive, POLI inh inactive and Pol eta inh 35µM.
For Cc1cnc(CNc2nc(-c3ccc(C(=O)N(C)C)cc3)nc3ccccc23)cn1 the results were Pol kappa inh inactive.
CCN1CC2([N+](=O)[O-])C=CC(=O)C([N+](=O)[O-])(C1)C2CC(=O)c1ccccc1 (configuration not stated) was read as POLB inh inactive, Pol kappa inh inactive, WRN inhibitor inactive, FEN1 inhibitor inactive, POLI inh inconclusive and Pol eta inh 25µM.
`NC(C(=O)O)(c1ccc(P(=O)(O)O)cc1)C1CC1` (configuration not stated) gave Pol kappa inh inactive[19.4 µM].
`COc1cccc(Oc2cc(NN3CCCCC3)c([N+](=O)[O-])cc2[N+](=O)[O-])c1OC` gave POLB inh 56µM, Pol kappa inh inactive, WRN inhibitor inactive, FEN1 inhibitor inactive, POLI inh inconclusive and Pol eta inh inactive.
Screening CC[C@H](C)[C@H](NC(=O)[C@H](CCC(=O)O)NC(=O)CNC(=O)[C@@H](NC(=O)[C@@H]1CCCN1C(=O)[C@@H](NC(=O)[C@@H]1CCCN1C(=O)[C@@H]1CCCN1C(=O)[C@H](CC(N)=O)NC(=O)[C@H](CC(N)=O)NC(=O)[C@@H](NC(=O)[C@H](CCSC)NC(=O)[C@H](Cc1c[nH]c2ccccc12)NC(=O)CNC(=O)[C@@H](NC(=O)[C@H](CCC(N)=O)NC(=O)[C@@H](N)CCC(=O)O)[C@@H](C)CC)[C@@H](C)O)[C@@H](C)CC)C(C)C)C(=O)O returned Pol kappa inh inactive.
CCc1ccc2c(c1)C(NC(C)=O)C(=O)N2CC (configuration not stated) was read as POLB inh inactive, Pol kappa inh inactive, WRN inhibitor inactive, FEN1 inhibitor inactive, POLI inh inactive and Pol eta inh inactive.
